Several values for one entry are separate records, joined by “and”; a condition that tells them apart may be missing. Equal entries are not always repeated. Results filed as inconclusive are left out. Activity calls are given as the source filed them. Unless noted, the call rests on the fitted dose curve; in most records, active means well fitted curve in the direction sought with a large enough effect; inconclusive means small, poorly fitted or top-dose-only effect, or another doubt; inactive means no such curve, though single readings can be large; an effect the other way counts as inactive or inconclusive.
Key:
[1] = Cell Viability - NIH 3T3 (AID 541); conditions: NIH 3T3 cell viability, qHTS; activity change, negative = cytotoxicity: at 92.2 µM (top of the series);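 further: cells exposed to compound for 40 hours; plate controls were DMSO alone for no effect and tamoxifen positive control for full effect; nearly all actives have a fitted effect of over 25% in size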
Procedure, shortened: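 Intracellular ATP (CellTiter-Glo luminescence, 20 min at room temperature) measured after 40 hr compound exposure at 37 °C of 1000 NIH 3T3 mouse fibroblasts/well in complete medium; AC50 derived by Hill-equation modelling of qHTS concentration-response curves.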

[2] = Cell Viability - SH-SY5Y (AID 544); conditions: SH-SY5Y neuroblastoma cell viability; viability change, negative = cytotoxic: at 92.2 µM (top of the series);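 further: cells exposed to compound for 40 hours; nearly all actives have a fitted effect of over 55% in size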; further: potency means the concentration at half of the fitted maximal effect
Procedure, shortened: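 Cytotoxicity measured via ATP-dependent luciferase luminescence (CellTiter-Glo) following 40 h, 37 °C exposure of 1500 SH-SY5Y cells per well. Concentration-response data were fitted with the standard Hill equation to give AC50.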

[3] = Cell Viability - Mesenchymal (AID 546);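 further: cells exposed to compound for 40 hours before reading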
Procedure, shortened: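 Human renal mesenchymal cells (glomerulus-derived), 1000 cells/well, 5 hr 37 °C pre-incubation; compound 40 hr, 37 °C; CellTiter-Glo, 20 min RT; luminescence; AC50 via Hill equation.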

[4] = Cellular Toxicity (caspase-3) SHSY5Y (AID 657)
Procedure, shortened: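 SH-SY5Y human neuroblastoma cells (1500/well) were treated with compounds for 16 h at 37 °C, then Caspase-Glo 3/7 luminescence was read after 1 h at room temperature. Data normalized to DMSO and 10 uM staurosporine; AC50 from Hill fits.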

[5] = Cellular Toxicity (caspase-3) BJ (AID 658);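 further: 0% = DMSO basal and 100% = 10 µM staurosporine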
Procedure, shortened: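 qHTS, BJ fibroblasts, 1000 cells/well; 5 hr preincubation, 16 hr compound, 37 °C; Caspase-Glo 3/7 reagent, 1 hr RT; luminescence. DMSO = 0%, 10 uM staurosporine = 100%. Hill-equation AC50.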

[6] = Cellular Toxicity (caspase-3) Mesangial (AID 660);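 further: combined caspase 3 and 7 activity read by Caspase-Glo luminescence; cells exposed to compound for 16 h before the caspase read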
Procedure, shortened: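 Caspase 3/7 activation measured by Caspase-Glo 3/7 luminescence (20 min, room temperature) following 16 h exposure of mesangial cells (1000/well); AC50 from Hill-equation fit, normalized to DMSO and 100 uM tamoxifen.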

[7] = Cellular Toxicity (caspase-3) H-4-II-E (AID 663); conditions: Potency: caspase-3 activation;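 further: cells exposed to compound for 16 hr before readout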
Procedure, shortened: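 H-4-II-E rat hepatoma, 1500 cells/well, 5 hr settle at 37 °C; compound 16 hr, 37 °C, complete medium; Caspase-Glo 3/7, 20 min RT; luminescence. DMSO = 0%, 100 uM tamoxifen = 100%; Hill-equation AC50.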

[8] = Cellular Toxicity (caspase-3) NIH 3T3 (AID 666);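 further: caspase signal read after 16 h compound exposure; 0% = DMSO basal and 100% = 100 µM tamoxifen stimulation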
Procedure, shortened: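 Caspase-Glo 3/7 luminescence reported caspase activation in 1000 NIH 3T3 cells/well after 16 h compound exposure at 37 C. DMSO set basal and 100 uM tamoxifen set 100% stimulation; concentration-response modeled with the Hill equation for AC50.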

[9] = Cell Viability - LYMP2-023 (AID 975);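 further: cellular ATP measured by luciferase luminescence as viability proxy; plate controls were DMSO only for no effect and 92 µM tetraoctylammonium bromide control for full effect; nearly all actives have a fitted effect of over 55% in size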
Procedure, shortened: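 Intracellular ATP, read by CellTiter-Glo luminescence, reports viability after 24 hr compound exposure at 37 C. 2500 lymphoblastoid cells/well (LYMP2-023) seeded 5 hr beforehand; Hill fits give AC50; positive control tetraoctylammonium bromide.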

[10] = Cell Viability - LYMP2-022 (AID 987);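 further: 0% = DMSO alone and full effect = tetraoctylammonium bromide at 92 µM; nearly all actives have a fitted effect of over 55% in size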
Procedure, shortened: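 Cytotoxicity read as decreased cellular ATP (CellTiter-Glo luminescence, 30 min room temperature) after 24 hours compound exposure of 2500 lymphoblastoid LYMP2-022 cells/well at 37 C. Concentration-response data fitted with standard Hill equation for AC50.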

[11] = Cell Viability - LYMP1-002 - Assay at 24 hr (AID 993); further: on the % scale 0 is the no-effect control and ±100 the full control effect
Procedure, shortened: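 qHTS cytotoxicity at 24 h: CellTiter-Glo ATP luminescence in lymphoblastoid line LYMP1-002 incubated with compound at 37 °C. Concentration-response modeled with the Hill equation for AC50; tetraoctylammonium bromide served as positive control.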

[12] = Cell Viability - LYMP1-002 - Assay at 40 hr (AID 994);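 further: 0% = DMSO only and full inhibition = 92 µM tetraoctylammonium bromide; nearly all actives have a fitted effect of over 60% in size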
Procedure, shortened: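 Cytotoxicity was read as loss of cellular ATP (CellTiter-Glo luminescence) after 40 hr compound exposure at 37 C of 2500 LYMP1-002 lymphoblastoid cells per well. Concentration-response data were fitted with the standard Hill equation to give AC50.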

[13] = qHTS assay for small molecule disruptors of the mitochondrial membrane potential - 1 hr assay (AID 651754; calls by dose curve; further: nearly all actives have a fitted effect of over 35% in size; further: potency means the concentration at half of the fitted maximal effect)
Procedure, shortened: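 Mitochondrial potential in living HepG2 cells after 1 hr compound treatment at 37C was read with Mito-MPS dye added for a further 30 min. Red aggregate and green monomer fluorescence were measured; loss of potential leaves dye as cytoplasmic monomers.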

[14] = qHTS assay for small molecule disruptors of the mitochondrial membrane potential - 5 hr assay (AID 651755; calls by dose curve; further: nearly all actives have a fitted effect of over 40% in size; further: potency means the concentration at half of the fitted maximal effect)
Procedure, shortened: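 Read-out: ratiometric Mito-MPS fluorescence, green monomer (ex 490/em 535) vs red mitochondrial aggregate (ex 540/em 590). HepG2 cells treated 5 hr at 37C before 30 min dye loading.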

[15] = target: Peroxisome proliferator-activated receptor alpha (Homo sapiens) (UniProt Q07869); experiment: qHTS assay for small molecule agonists of the peroxisome proliferator-activated receptor alpha (PPARalpha) signaling pathway (AID 651778); conditions: PathHunter PPARalpha complementation, chemiluminescence, 6 h; active compounds read high; further: % of control where 0% means no effect
Procedure, shortened: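 Enzyme-fragment complementation assay in which ligand-bound PPARalpha translocates and forms an active enzyme that generates chemiluminescence. Cells were plated overnight, exposed to compound for 6 hr at 37 C, and then given detection reagent for 60 min at room temperature.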

[16] = Cellular Toxicity (caspase-3) HUV-EC-C (AID 656)
Procedure, shortened: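 HUV-EC-C endothelial cells, 1000/well, were pre-incubated 5 hr at 37°C, then exposed to compounds for 16 hr at 37°C. Caspase-Glo 3/7 luminescence was read after 20 min at room temperature. AC50 came from Hill fits, normalized to DMSO and 100 uM tamoxifen.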

[17] = Cell Viability - LYMP2-019 (AID 973);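 further: 0% = DMSO alone and full effect = 92 µM tetraoctylammonium bromide; nearly all actives have a fitted effect of over 55% in size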
Procedure, shortened: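 AC50 values come from Hill-equation fits of luminescent intracellular ATP (CellTiter-Glo, 30 min, room temperature) following 24 h compound exposure at 37 C. Cells: LYMP2-019 lymphoblastoid line, 2500 per well, in complete culture medium.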

[18] = target: Thyroid hormone receptor beta (Homo sapiens) (UniProt P10828); experiment: qHTS assay for small molecule antagonists of thyroid hormone receptor beta signaling (AID 588547; active means well fitted inhibition curve with a large enough effect in the signal ratio, with a control signal flat, not every such curve was filed as active; the % refers to the signal ratio;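 further: cells stimulated with 0.4 nM T3 agonist during compound exposure; on the % scale 0 is the no-effect control and ±100 the full control effect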); conditions: TR-UAS-bla HEK293, beta-lactamase ratio, antagonist mode, 18 h
Procedure, shortened: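 TR-UAS-bla GripTite HEK293 cells in 2% charcoal/dextran FBS medium; compounds 0.59 nM to 92 uM with T3 at 0.4nM final, 18 h at 37 C. Beta-lactamase read by CCF4 fluorescence (460/530 nm); Hill fits gave IC50 and efficacy.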

[19] = qHTS assay for small molecule activators of the p53 signaling pathway (AID 651743; active means well fitted activation curve with a large enough effect in the signal ratio, not every such curve was filed as active; the % refers to the signal ratio; further: % of control where 0% means no effect); conditions: HCT-116 p53RE-bla, beta-lactamase FRET ratio, 16 h; activation: active compounds read high
Procedure, shortened: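 Following 16 hours of compound exposure at 37 C, HCT-116 cells bearing the p53RE-bla reporter were loaded with LiveBLAzer B/G FRET substrate for 2 hours at room temperature and fluorescence intensity was recorded.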

[20] = Cellular Toxicity (caspase-3) Hek293 (AID 664); conditions: HEK293 caspase-3 activation, DMSO = 0%, 100 µM tamoxifen = 100%; at 92.2 µM (top of the series);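 further: cells exposed to compound for 16 h at 37 °C before readout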
Procedure, shortened: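 Concentration-response qHTS: caspase 3/7 activation measured by luminescent aminoluciferin substrate cleavage after 16 h compound exposure of Hek 293 cells. AC50 from Hill equation, with DMSO as basal and 100 uM tamoxifen as 100%.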

Chain of Peroxisome proliferator-activated receptor alpha (Homo sapiens) (Q07869 whole entry, looked up, the tested form may be a part): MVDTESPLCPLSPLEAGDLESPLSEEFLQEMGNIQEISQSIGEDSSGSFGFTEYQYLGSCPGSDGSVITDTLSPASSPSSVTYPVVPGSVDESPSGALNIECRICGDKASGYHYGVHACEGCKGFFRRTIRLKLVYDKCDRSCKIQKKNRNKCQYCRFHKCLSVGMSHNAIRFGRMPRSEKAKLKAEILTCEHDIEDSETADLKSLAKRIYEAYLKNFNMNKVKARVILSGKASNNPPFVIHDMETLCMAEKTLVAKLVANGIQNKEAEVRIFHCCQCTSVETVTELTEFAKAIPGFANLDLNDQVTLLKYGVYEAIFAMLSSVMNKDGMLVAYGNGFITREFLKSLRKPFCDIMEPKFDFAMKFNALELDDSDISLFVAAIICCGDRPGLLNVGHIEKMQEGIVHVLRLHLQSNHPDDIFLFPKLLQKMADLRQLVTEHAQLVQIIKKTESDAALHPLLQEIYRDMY
Chain of Thyroid hormone receptor beta (Homo sapiens) (P10828 whole entry, looked up): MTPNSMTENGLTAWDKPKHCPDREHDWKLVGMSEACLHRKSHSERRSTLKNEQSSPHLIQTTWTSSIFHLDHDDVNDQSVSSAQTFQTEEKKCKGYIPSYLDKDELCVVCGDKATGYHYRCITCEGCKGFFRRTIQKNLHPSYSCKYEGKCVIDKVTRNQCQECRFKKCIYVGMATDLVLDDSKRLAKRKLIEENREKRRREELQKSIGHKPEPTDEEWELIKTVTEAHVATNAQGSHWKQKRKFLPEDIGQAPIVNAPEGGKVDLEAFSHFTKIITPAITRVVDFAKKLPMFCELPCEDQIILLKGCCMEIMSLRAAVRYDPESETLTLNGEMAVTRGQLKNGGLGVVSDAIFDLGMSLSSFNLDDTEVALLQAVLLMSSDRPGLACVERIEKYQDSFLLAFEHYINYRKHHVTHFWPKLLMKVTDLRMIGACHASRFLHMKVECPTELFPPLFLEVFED

N#CC(Cl)(Cl)Cl
inactive: Potency [1] | Potency [2] | Potency [3] | outcome [4] | outcome [5] | outcome [6] | Potency [7] | Potency [8] | Potency [9] | Potency [10] | Potency [11] | Potency [12] | Potency [13] | Potency [14] | max response [15] 9.56%

CC(C)(C)OOC(=O)c1ccccc1
active: activity change, negative = cytotoxicity [1] -137%
inactive: Potency [3] | outcome [16] | outcome [5] | outcome [6] | Potency [7] | Potency [8] | Potency [17] | Potency [9] | Potency [10] | Potency [11] | Potency [12] | activity change % (negative = inhibition) [18] 11.4% | activation [19] -3.4% and 2.14% | Potency [13] | Potency [14] | max response [15] -5.26% and -0.274%

COC(C)(C)C
inactive: Potency [1] | Potency [2] | Potency [3] | outcome [16] | outcome [4] | outcome [5] | outcome [6] | Potency [7] | caspase-3 activation [20] 0.0289% | Potency [8] | Potency [17] | Potency [9] | Potency [10] | Potency [11] | Potency [12] | activity change % (negative = inhibition) [18] -17.3% | activation [19] -2.31% | Potency [13] | Potency [14] | max response [15] -1.3%

Cc1cc(Cl)ccc1O
inactive: Potency [1] | Potency [2] | Potency [3] | outcome [16] | outcome [5] | outcome [6] | Potency [7] | caspase-3 activation [20] 0.112% | Potency [8] | Potency [17] | Potency [9] | Potency [10] | Potency [11] | Potency [12] | activity change % (negative = inhibition) [18] -9.26% | activation [19] -0.272% | Potency [13] | Potency [14] | max response [15] -3.66%

Nc1c(Br)cc([N+](=O)[O-])cc1[N+](=O)[O-]
active: Potency [13] 21.1 µM | Potency [14] 26.6 µM
inactive: Potency [1] | Potency [2] | Potency [3] | outcome [16] | outcome [4] | outcome [6] | caspase-3 activation [20] 4.97% | Potency [8] | Potency [17] | Potency [9] | Potency [10] | Potency [11] | Potency [12] | activation [19] -4.7% | max response [15] -5.44%

CCCC[N+](=O)[O-]
inactive: Potency [1] | Potency [2] | Potency [3] | outcome [4] | outcome [6] | Potency [7] | caspase-3 activation [20] 23.2% | Potency [8] | Potency [17] | Potency [9] | Potency [10] | Potency [11] | Potency [12] | activity change % (negative = inhibition) [18] 2.77% | Potency [13] | Potency [14]

COP(=S)(OC)SCn1nnc2ccccc2c1=O
inactive: Potency [3] | outcome [16] | outcome [5] | outcome [6] | caspase-3 activation [20] 0.18% | Potency [8] | Potency [17] | Potency [9] | Potency [10] | Potency [11] | Potency [12] | activity change % (negative = inhibition) [18] 7.85% | activation [19] 1.84% and 3.37% | max response [15] -5.24% and -2.4%
active: Potency [2] 15.8 µM

Cc1cc(N=Nc2ccccc2C)ccc1N
inactive: outcome [16] | outcome [4] | outcome [5] | outcome [6] | caspase-3 activation [20] -5.62% | Potency [8] | Potency [17] | Potency [9] | Potency [10] | Potency [11] | Potency [12] | activity change % (negative = inhibition) [18] -2.95% and 5.44% | activation [19] -4.82% and -5.43% | max response [15] -6.65% and -1.39%

Cc1cc(C)cc(OP(=O)(Oc2cc(C)cc(C)c2)Oc2cc(C)cc(C)c2)c1
active: Potency [13] 11.9 µM
inactive: Potency [2] | outcome [16] | outcome [4] | outcome [5] | outcome [6] | Potency [7] | caspase-3 activation [20] 1.43% | Potency [17] | Potency [9] | Potency [10] | Potency [11] | Potency [12] | activity change % (negative = inhibition) [18] 2.87% | activation [19] -0.0195% | max response [15] -0.353%

Clc1cccc(Cl)c1
inactive: Potency [1] | Potency [2] | Potency [3] | outcome [4] | outcome [5] | Potency [7] | caspase-3 activation [20] 1.04% | Potency [8] | Potency [17] | Potency [9] | Potency [10] | Potency [11] | Potency [12] | activity change % (negative = inhibition) [18] 13.8% | Potency [13] | Potency [14] | max response [15] -0.108%

Oc1c(Cl)c(Cl)cc(Cl)c1Cl
active: Potency [13] 42.2 µM
inactive: Potency [3] | outcome [16] | outcome [4] | outcome [5] | outcome [6] | Potency [7] | caspase-3 activation [20] -2.19% | Potency [8] | Potency [17] | Potency [9] | Potency [10] | Potency [11] | Potency [12] | activity change % (negative = inhibition) [18] 23.1%

Nc1ccc(Cc2ccc(N)c(Cl)c2)cc1Cl
inactive: Potency [1] | Potency [2] | Potency [3] | outcome [4] | outcome [5] | caspase-3 activation [20] 1.19% | Potency [8] | Potency [17] | Potency [10] | Potency [11] | Potency [12] | activation [19] -1.58% | Potency [13] | Potency [14] | max response [15] 2.66%

Brc1ccc(Oc2ccc(Br)cc2Br)c(Br)c1
inactive: Potency [1] | Potency [3] | outcome [16] | outcome [4] | outcome [5] | outcome [6] | Potency [7] | caspase-3 activation [20] 19.3% | Potency [8] | Potency [17] | Potency [9] | Potency [10] | Potency [11] | Potency [12] | activity change % (negative = inhibition) [18] 4.48% | activation [19] 2.43% | Potency [14] | max response [15] 6.57%

Cc1ccc(OP(=O)(Oc2ccc(C)cc2)Oc2ccc(C)cc2)cc1
inactive: Potency [1] | Potency [2] | Potency [3] | outcome [16] | outcome [4] | outcome [5] | outcome [6] | Potency [7] | caspase-3 activation [20] 2.34% | Potency [8] | Potency [17] | Potency [9] | Potency [10] | Potency [11] | Potency [12] | activity change % (negative = inhibition) [18] -7.32% and 3.64% | activation [19] 0.798% and -5.64% | max response [15] -4.04% and -0.382%
active: Potency [13] 9.44 µM | Potency [14] 13.3 µM

Reference: PubChem BioAssay (NCATS)
